The campaign covered roughly 5,500 compounds. About 2,000 (36%) were called active. Another 18% or so got no clear call; they are omitted. Cut-off read from the data, not from the text of the source: active = normalized growth mostly below about 0.91 (no sharp cut-off); inconclusive = no clear call, values can overlap the other calls; inactive = mostly above about 0.92. Some of the results follow.
Assay: chemical genetic growth profiling, strain panel (AID 1159580);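 note: tested at 20 µM; growth read once vehicle control cultures reached saturation at 30 °C; 1 = growth at the plate median or of vehicle wells; lower values mean less growth of the strain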
Details: growth OD

Measured: normalized growth

CN1C2CCC1CC(OC(c1ccccc1)c1ccccc1)C2 (stereo not given)
active: S. cerevisiae deletion strains, locus YJR075W, strain HOC1, stronger effect = lower value 0.847 | S. cerevisiae deletion strains, locus YLR330W, strain CHS5, stronger effect = lower value 0.809 | S. cerevisiae deletion strains, locus YLR418C, strain cdc73, stronger effect = lower value 0.814 | S. cerevisiae deletion strains, locus YNL233W, strain BNI4, stronger effect = lower value 0.766 | S. cerevisiae deletion strains, locus YOR184W, strain ser1, stronger effect = lower value 0.774 | S. cerevisiae strains, strain wild type, stronger effect = lower value 0.882
inactive: S. cerevisiae deletion strains, locus YJR043C, strain POL32, stronger effect = lower value 0.95 | S. cerevisiae deletion strains, locus YKL009W, strain mrt4, stronger effect = lower value 0.918 | S. cerevisiae deletion strains, locus YKL068W, stronger effect = lower value 0.986 | S. cerevisiae deletion strains, locus YKL085W, strain MDH1 (second series), stronger effect = lower value 0.978 | S. cerevisiae deletion strains, locus YKL085W, strain MDH1, stronger effect = lower value 0.978 | S. cerevisiae deletion strains, locus YKL160W, strain elf1, stronger effect = lower value 1 | S. cerevisiae deletion strains, locus YKR001C, strain vps1, stronger effect = lower value 0.926 | S. cerevisiae deletion strains, locus YKR026C, strain gcn3, stronger effect = lower value 0.972 | S. cerevisiae deletion strains, locus YKR091W, strain srl3, stronger effect = lower value 0.971 | S. cerevisiae deletion strains, locus YLL001W, strain dnm1, stronger effect = lower value 1.01 | S. cerevisiae deletion strains, locus YLL026W, stronger effect = lower value 0.991 | S. cerevisiae deletion strains, locus YLL041C, strain sdh2, stronger effect = lower value 0.995 | S. cerevisiae deletion strains, locus YLR027C, strain aat2, stronger effect = lower value 0.989 | S. cerevisiae deletion strains, locus YLR039C, strain RIC1, stronger effect = lower value 0.795 | S. cerevisiae deletion strains, locus YLR058C, strain SHM2, stronger effect = lower value 0.91 | S. cerevisiae deletion strains, locus YLR102C, strain apc9, stronger effect = lower value 0.996 | S. cerevisiae deletion strains, locus YLR221C, strain rsa3, stronger effect = lower value 0.985 | S. cerevisiae deletion strains, locus YLR258W, strain gsy2, stronger effect = lower value 0.982 | S. cerevisiae deletion strains, locus YLR262C, strain YPT6 (second series), stronger effect = lower value 1.04 | S. cerevisiae deletion strains, locus YLR262C, strain YPT6, stronger effect = lower value 0.647 | S. cerevisiae deletion strains, locus YLR268W, strain sec22, stronger effect = lower value 0.96 | S. cerevisiae deletion strains, locus YLR320W, strain mms22, stronger effect = lower value 0.951 | S. cerevisiae deletion strains, locus YLR342W, strain FKS1 (second series), stronger effect = lower value 0.842 | S. cerevisiae deletion strains, locus YLR342W, strain FKS1, stronger effect = lower value 0.997 | S. cerevisiae deletion strains, locus YLR357W, strain rsc2, stronger effect = lower value 0.958 | S. cerevisiae deletion strains, locus YLR370C, strain arc18, stronger effect = lower value 0.987 | S. cerevisiae deletion strains, locus YLR371W, strain rom2, stronger effect = lower value 0.969 | S. cerevisiae deletion strains, locus YLR384C, strain iki3, stronger effect = lower value 0.999 | S. cerevisiae deletion strains, locus YML016C, strain PPZ1, stronger effect = lower value 0.981 | S. cerevisiae deletion strains, locus YML032C, strain rad52, stronger effect = lower value 0.979 | S. cerevisiae deletion strains, locus YML120C, strain ndi1, stronger effect = lower value 0.985 | S. cerevisiae deletion strains, locus YML124C, strain tub3, stronger effect = lower value 0.993 | S. cerevisiae deletion strains, locus YMR058W, strain fet3, stronger effect = lower value 0.978 | S. cerevisiae deletion strains, locus YMR078C, strain ctf18, stronger effect = lower value 0.954 | S. cerevisiae deletion strains, locus YMR125W, strain sto1, stronger effect = lower value 0.963 | S. cerevisiae deletion strains, locus YMR129W, stronger effect = lower value 0.984 | S. cerevisiae deletion strains, locus YMR205C, strain PFK2, stronger effect = lower value 0.969 | S. cerevisiae deletion strains, locus YMR223W, strain ubp8, stronger effect = lower value 0.948 | S. cerevisiae deletion strains, locus YMR231W, strain pep5, stronger effect = lower value 1 | S. cerevisiae deletion strains, locus YMR263W, strain SAP30, stronger effect = lower value 1 | S. cerevisiae deletion strains, locus YMR307W, strain GAS1, stronger effect = lower value 0.807 | S. cerevisiae deletion strains, locus YNL067W, strain RPL9B, stronger effect = lower value 0.898 | S. cerevisiae deletion strains, locus YNL071W, strain lat1, stronger effect = lower value 0.964 | S. cerevisiae deletion strains, locus YNL128W, strain TEP1, stronger effect = lower value 0.925 | S. cerevisiae deletion strains, locus YNL175C, strain NOP13, stronger effect = lower value 1.03 | S. cerevisiae deletion strains, locus YNL197C, strain WHI3, stronger effect = lower value 1.03 | S. cerevisiae deletion strains, locus YNL209W, strain ssb2, stronger effect = lower value 0.981 | S. cerevisiae deletion strains, locus YNL224C, strain SQS1, stronger effect = lower value 1.01 | S. cerevisiae deletion strains, locus YNL248C, strain rpa49, stronger effect = lower value 0.969 | S. cerevisiae deletion strains, locus YNL250W, strain rad50, stronger effect = lower value 0.971 | S. cerevisiae deletion strains, locus YNL271C, strain bni1, stronger effect = lower value 0.967 | S. cerevisiae deletion strains, locus YNL298W, strain CLA4, stronger effect = lower value 0.95 | S. cerevisiae deletion strains, locus YNL307C, strain MCK1, stronger effect = lower value 0.91 | S. cerevisiae deletion strains, locus YNL322C, strain KRE1 (second series), stronger effect = lower value 0.98 | S. cerevisiae deletion strains, locus YNL322C, strain KRE1, stronger effect = lower value 0.973 | S. cerevisiae deletion strains, locus YNR049C, strain mso1, stronger effect = lower value 0.984 | S. cerevisiae deletion strains, locus YNR052C, strain pop2, stronger effect = lower value 0.972 | S. cerevisiae deletion strains, locus YOL006C, strain TOP1, stronger effect = lower value 0.597 | S. cerevisiae deletion strains, locus YOL012C, strain htz1 1 | S. cerevisiae deletion strains, locus YOL147C, strain pex11, stronger effect = lower value 0.985 | S. cerevisiae deletion strains, locus YOR001W, strain rrp6, stronger effect = lower value 0.99 | S. cerevisiae deletion strains, locus YOR061W, strain CKA2, stronger effect = lower value 0.979 | S. cerevisiae deletion strains, locus YOR069W, strain VPS5, stronger effect = lower value 0.971 | S. cerevisiae deletion strains, locus YOR070C, strain gyp1, stronger effect = lower value 0.989 | S. cerevisiae deletion strains, locus YOR080W, strain dia2, stronger effect = lower value 0.989 | S. cerevisiae deletion strains, locus YOR083W, strain WHI5 (second series), stronger effect = lower value 0.998 | S. cerevisiae deletion strains, locus YOR083W, strain WHI5, stronger effect = lower value 0.998 | S. cerevisiae deletion strains, locus YOR106W, strain vam3, stronger effect = lower value 1 | S. cerevisiae deletion strains, locus YOR136W, strain idh2, stronger effect = lower value 0.972 | S. cerevisiae deletion strains, locus YOR144C, strain elg1, stronger effect = lower value 0.993 | S. cerevisiae deletion strains, locus YOR265W, strain rbl2, stronger effect = lower value 0.988 | S. cerevisiae deletion strains, locus YOR270C, strain vph1, stronger effect = lower value 0.943 | S. cerevisiae deletion strains, locus YOR290C, strain snf2, stronger effect = lower value 0.967 | S. cerevisiae deletion strains, locus YOR316C, strain cot1, stronger effect = lower value 0.986 | S. cerevisiae deletion strains, locus YPL051W, strain arl3, stronger effect = lower value 0.995 | S. cerevisiae deletion strains, locus YPL078C, strain atp4, stronger effect = lower value 0.998 | S. cerevisiae deletion strains, locus YPL106C, strain sse1, stronger effect = lower value 0.912 | S. cerevisiae deletion strains, locus YPL240C, strain hsp82, stronger effect = lower value 0.995 | S. cerevisiae deletion strains, locus YPL241C, strain CIN2, stronger effect = lower value 0.999 | S. cerevisiae deletion strains, locus YPR119W, strain clb2, stronger effect = lower value 0.973 | S. cerevisiae deletion strains, locus YPR141C, strain kar3, stronger effect = lower value 0.966 | S. cerevisiae deletion strains, locus YPR163C, strain tif3, stronger effect = lower value 0.952 | S. cerevisiae deletion strains, locus YPR167C, strain met16, stronger effect = lower value 0.965 | S. cerevisiae deletion strains, strain wtn01, stronger effect = lower value 0.977

Reference: PubChem BioAssay AID1159580 (chemical genetic matrix, 2015)
